The text below walks through data of PubChem BioAssay.

Active and inactive are the calls of the source.

Assay [1] can be described thus: small molecules captured by biotinylated probe aFSTL3 – biochemical, small-molecule microarray, fluorescence 635/667, stem cell growth factor project, primary screen (AID 1064).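 Note: measures binding of the biotinylated anti-FSTL3 antibody to printed compounds.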 To be noted: higher = more signal.
A short description of assay [2]: binders from COS7 lysate, DM2A8 probe, primary screen, torsin A project, cell lysate, small-molecule microarray, fluorescence 635/667 (AID 1065). As to conditions: higher = more signal, COS7 lysate expressing mutant human TOR1A.
A short description of assay [3]: small molecules captured by biotinylated probe aFGF2 – biochemical, small-molecule microarray, fluorescence 635/667, stem cell growth factor project, primary screen (AID 1067).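 Note: measures binding of biotinylated aFGF2 protein to printed compounds on slides; z-score merges feature fluorescence and signal-to-noise across triplicate slides.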 As to conditions: higher = more signal.
Assay [4] is described as follows: small molecules captured by biotinylated probe aFGF10 – biochemical, small-molecule microarray, fluorescence 635/667, stem cell growth factor project, primary screen (AID 1071).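 Note: score merges 667 nm spot intensity and signal to noise from triplicate slides.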 To be noted: higher = more signal.
Assay [5] addresses Neurogenic locus notch homolog protein 2 (Homo sapiens) (UniProt Q04721). Nature of the assay: small molecules binding Notch2 protein – biochemical, small-molecule microarray, 635 nm fluorescence, stem cell growth factors, primary screen (AID 1073). To be noted: higher = more signal.
For assay [6], the target named is Pro-neuregulin-1, membrane-bound isoform (Homo sapiens) (UniProt Q02297). Nature of the assay: small molecules binding neuregulin-1 protein – biochemical, small-molecule microarray, fluorescence 635/667, psychiatric disease protein project, primary screen (AID 1075).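 Note: score combines 667 nm spot fluorescence with signal to noise.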 To be noted: NRG1 binding, 635 nm fluorescence, higher = more signal.
Assay [7] relates to Neuregulin-1 EGF-like domain. Nature of the assay: small molecules binding NRG1 EGF domain – biochemical, small-molecule microarray, 635 nm fluorescence, primary screen (AID 1081).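 Note: binding of the protein to compounds printed on small-molecule microarray slides.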 To be noted: higher = more signal.
Assay [8] is described as follows: FRG1 expression reporter modulators in myotubes – cell-based, C2C12 myotubes, firefly/Renilla luciferase, luminescence, FRG1 inhibition for FSHD, primary screen (AID 1084). As to conditions: FRG1 promoter luciferase, higher = more signal, called active from +8 up or from −8 down.
The nature of assay [9]: small molecules captured by biotinylated probe aFST – biochemical, small-molecule microarray, fluorescence 635/667, stem cell growth factor project, primary screen (AID 1086).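 Note: score merges 667 nm fluorescence with signal-to-noise of each printed compound spot.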 As to conditions: higher = more signal.
Assay [10] is described as follows: binders of probe aHhip on microarray, primary screen, stem cell growth factor project, biochemical, small-molecule microarray, fluorescence 635/667 (AID 1087).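 Note: score merges spot fluorescence at 667nm with spot signal to noise ratio.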 As to conditions: higher = more signal.

Sequence of Pro-neuregulin-1, membrane-bound isoform (Homo sapiens) (Q02297 whole entry, looked up, the tested form may be a part, canonical isoform): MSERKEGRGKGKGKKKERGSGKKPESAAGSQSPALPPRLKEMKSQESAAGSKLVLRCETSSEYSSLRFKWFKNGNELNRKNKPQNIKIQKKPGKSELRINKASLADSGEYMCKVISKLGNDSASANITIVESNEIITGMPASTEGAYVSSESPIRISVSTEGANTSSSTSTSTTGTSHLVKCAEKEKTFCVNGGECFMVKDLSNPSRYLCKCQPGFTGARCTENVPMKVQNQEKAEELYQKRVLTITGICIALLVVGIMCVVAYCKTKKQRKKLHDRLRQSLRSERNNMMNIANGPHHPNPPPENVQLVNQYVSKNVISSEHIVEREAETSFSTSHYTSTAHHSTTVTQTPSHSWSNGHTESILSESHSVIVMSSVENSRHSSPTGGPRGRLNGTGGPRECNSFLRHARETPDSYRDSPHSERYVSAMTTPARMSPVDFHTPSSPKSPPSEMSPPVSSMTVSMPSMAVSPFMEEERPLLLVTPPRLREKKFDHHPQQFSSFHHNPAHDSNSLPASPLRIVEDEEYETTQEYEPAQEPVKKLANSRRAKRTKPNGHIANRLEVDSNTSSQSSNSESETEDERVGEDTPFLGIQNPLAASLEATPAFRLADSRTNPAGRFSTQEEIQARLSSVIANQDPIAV
Sequence of Neurogenic locus notch homolog protein 2 (Homo sapiens) (Q04721 whole entry, looked up, canonical isoform): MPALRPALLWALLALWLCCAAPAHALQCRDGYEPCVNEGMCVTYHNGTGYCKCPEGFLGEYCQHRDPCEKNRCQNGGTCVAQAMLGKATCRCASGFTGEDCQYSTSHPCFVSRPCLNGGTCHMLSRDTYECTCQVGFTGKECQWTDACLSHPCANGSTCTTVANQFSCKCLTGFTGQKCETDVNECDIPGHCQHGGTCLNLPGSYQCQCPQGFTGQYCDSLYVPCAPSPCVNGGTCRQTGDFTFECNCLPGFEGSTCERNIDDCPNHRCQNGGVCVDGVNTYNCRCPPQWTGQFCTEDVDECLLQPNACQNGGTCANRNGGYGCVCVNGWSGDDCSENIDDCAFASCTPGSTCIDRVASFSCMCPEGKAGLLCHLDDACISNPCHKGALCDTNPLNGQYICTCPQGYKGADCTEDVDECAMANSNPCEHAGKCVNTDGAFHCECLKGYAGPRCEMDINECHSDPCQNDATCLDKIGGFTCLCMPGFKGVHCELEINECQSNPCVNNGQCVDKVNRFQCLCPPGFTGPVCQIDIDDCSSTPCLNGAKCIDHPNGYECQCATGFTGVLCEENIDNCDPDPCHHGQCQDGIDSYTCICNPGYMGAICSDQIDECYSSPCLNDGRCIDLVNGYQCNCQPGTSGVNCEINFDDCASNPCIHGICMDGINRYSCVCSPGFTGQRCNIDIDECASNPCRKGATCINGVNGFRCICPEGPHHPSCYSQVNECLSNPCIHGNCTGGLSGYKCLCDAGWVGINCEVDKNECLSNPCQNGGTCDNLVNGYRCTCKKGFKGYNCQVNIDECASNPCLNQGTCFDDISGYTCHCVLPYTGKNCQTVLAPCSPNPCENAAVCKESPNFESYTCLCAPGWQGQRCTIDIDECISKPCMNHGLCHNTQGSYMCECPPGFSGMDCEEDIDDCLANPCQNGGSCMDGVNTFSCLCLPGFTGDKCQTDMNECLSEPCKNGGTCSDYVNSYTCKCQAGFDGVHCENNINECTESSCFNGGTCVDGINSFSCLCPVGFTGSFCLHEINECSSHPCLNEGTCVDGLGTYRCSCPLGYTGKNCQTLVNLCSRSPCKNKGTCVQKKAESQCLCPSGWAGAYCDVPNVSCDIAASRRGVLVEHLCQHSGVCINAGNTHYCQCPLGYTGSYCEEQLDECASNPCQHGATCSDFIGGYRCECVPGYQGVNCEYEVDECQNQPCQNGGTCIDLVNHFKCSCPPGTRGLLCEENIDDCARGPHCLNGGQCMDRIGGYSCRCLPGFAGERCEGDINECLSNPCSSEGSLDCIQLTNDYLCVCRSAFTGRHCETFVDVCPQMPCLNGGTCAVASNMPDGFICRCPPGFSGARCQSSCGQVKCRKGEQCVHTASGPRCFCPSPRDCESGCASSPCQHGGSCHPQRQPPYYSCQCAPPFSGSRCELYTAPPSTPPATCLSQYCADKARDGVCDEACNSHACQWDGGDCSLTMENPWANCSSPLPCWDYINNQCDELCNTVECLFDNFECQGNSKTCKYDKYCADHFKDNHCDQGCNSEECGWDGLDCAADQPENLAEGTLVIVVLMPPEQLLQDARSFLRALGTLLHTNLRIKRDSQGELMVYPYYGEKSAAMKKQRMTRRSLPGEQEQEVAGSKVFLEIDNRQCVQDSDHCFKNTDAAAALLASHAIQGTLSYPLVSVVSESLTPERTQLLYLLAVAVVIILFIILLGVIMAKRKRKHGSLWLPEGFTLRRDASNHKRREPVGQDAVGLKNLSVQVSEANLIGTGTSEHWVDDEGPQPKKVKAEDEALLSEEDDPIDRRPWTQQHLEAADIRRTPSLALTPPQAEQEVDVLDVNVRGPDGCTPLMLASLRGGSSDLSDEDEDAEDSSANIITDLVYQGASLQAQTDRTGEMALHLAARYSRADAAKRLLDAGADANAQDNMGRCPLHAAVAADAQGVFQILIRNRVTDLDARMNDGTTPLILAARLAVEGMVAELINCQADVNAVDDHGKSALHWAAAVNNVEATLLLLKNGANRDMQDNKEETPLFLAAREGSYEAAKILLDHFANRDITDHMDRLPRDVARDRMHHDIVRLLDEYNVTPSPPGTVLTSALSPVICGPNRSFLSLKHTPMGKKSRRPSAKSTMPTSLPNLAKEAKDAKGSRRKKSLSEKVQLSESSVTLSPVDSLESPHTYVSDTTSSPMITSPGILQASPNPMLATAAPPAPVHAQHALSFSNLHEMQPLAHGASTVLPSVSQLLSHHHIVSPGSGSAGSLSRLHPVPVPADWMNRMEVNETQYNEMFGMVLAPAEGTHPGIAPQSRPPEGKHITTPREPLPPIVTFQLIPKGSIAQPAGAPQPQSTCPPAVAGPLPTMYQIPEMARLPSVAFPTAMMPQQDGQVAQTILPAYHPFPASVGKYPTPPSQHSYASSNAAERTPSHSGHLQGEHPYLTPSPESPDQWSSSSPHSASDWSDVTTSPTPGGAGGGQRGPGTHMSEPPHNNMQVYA

Consider `C=CCC(OC(C)=O)[C@@H]1[C@@H](N(Cc2ccc(-c3ccccc3)cc2)C(=O)c2ccc(-c3ccccc3)cc2)c2cc(OCCCO)ccc2N1C(=O)c1ccc2ccccc2c1` (stereo not given in full), for which the composite z-score in assay [1] is 0.0946; in [2] it was 0.107; in [3] it was -0.128; in assay [4] it was 0.178; in assay [5], -0.443; in [6] it was -0.227. Moreover, the figures for the composite z-score in assay [7], in [9] and in [10] were -0.896, 0.352 and -0.353, respectively. The z-score in assay [8] is 0.807 (inactive).
`O=C(O)[C@@H]1[C@@H]2C(=O)N(c3ccccc3)C(=O)[C@@H]2C[C@@H]1Sc1ccccc1`: the composite z-score in [1] is 0.305; in [2], -0.534; in assay [3], -0.0833; in [4] it was 0.105; in assay [5], -0.0593; in [6] it was -0.141. Also, the composite z-score was 0.695 in assay [7], -0.377 in [9] and 0.0505 in [10]. In addition, the z-score in assay [8] was 1.06 (inactive).
As to `CCOC(=O)C1=C[C@@H](C(C)(C)C)N(S(=O)(=O)c2ccc(C)cc2)[C@H]1c1cccc2ccccc12`, the composite z-score is 0.0905 in assay [1]; -0.0282 in [2]; -0.0724 in assay [3]; 0.0331 in assay [4]; 1.08 in assay [5]; 0.541 in [6]. Also, the composite z-score in [7] is 0.876; in assay [9] it was 0.692; in assay [10], -0.0296. For the same molecule, the z-score in assay [8] is -4.42 (inactive).
Take `COC(=O)C1=CC(CCCO)=CC(c2cccs2)N(C)C=C1C(=O)OC` (stereo not given): the composite z-score in assay [1] is 0.0256; in [2], -0.106; in [3], -0.0737; in assay [4], -0.379; in assay [5] it was -0.324; in assay [6], 1.08. In addition, the composite z-score is 1.33 in assay [7], -0.0824 in assay [9] and -0.0994 in assay [10]. Also, the z-score in [8] is -0.656 (inactive).
Regarding `O=C(NCc1ccc(F)cc1)[C@H]1C[C@H]2C(=O)NCC(=O)N2[C@H]1c1ccc(O)cc1`, the composite z-score in [1] is 0.505; in assay [2], 0.6; in assay [3], -0.0224; in assay [4], -0.162; in assay [5], -0.336; in assay [6], 0.964. For the same molecule, the composite z-score in [7] is 1.3; in assay [9] it was 0.101; in [10], 0.12. Also, the z-score in assay [8] was -0.428 (inactive).
`COc1cc2c(cc1O)C(C1CC1)N(C)CC2` (stereo not given): the composite z-score in [1] was 0.646; in assay [2], -0.616; in [3] it was -0.104; in [4], -0.874; in assay [5], -0.531; in assay [6] it was 0.63. Besides, the composite z-score in assay [7] was -0.197; in [9] it was -0.406; in assay [10], -0.0994. For the same molecule, the z-score in assay [8] is 0.0877 (inactive).
Regarding `CO[C@H]1O[C@H](CO)[C@@H](OC(=O)Nc2ccc3c(c2)OCO3)[C@H](OC(=O)Nc2ccc3c(c2)OCO3)[C@@H]1OC(=O)Nc1ccc2c(c1)OCO2`, the composite z-score in [1] was -0.202; in assay [2], 0.584; in [3], 0.256; in assay [4] it was 1.21; in assay [5] it was 1.26; in [6], 1.78. Besides, the results for the composite z-score in assay [7], in [9] and in assay [10] were 1.2, 0.338 and 0.0818, respectively. Besides, in assay [8], the z-score is 2.2 (inactive).
Take `C#CCN([C@@H](Cc1ccccc1)C(=O)OC)[C@@H](/C=C/C1CC1)[C@H](O)Cc1ccccc1`: the composite z-score in assay [1] was 1.2; in assay [2], 0.0218; in assay [3] it was -0.114; in assay [4], -0.181; in [5], -0.875; in assay [6] it was -0.445. Moreover, the composite z-score in assay [7] was -0.351; in assay [9], -0.283; in assay [10] it was -0.169. Further, the z-score in [8] was -4.13 (inactive).
Regarding `O=C1C2C=CC(C(O)c3cccc(O)c3)N(Nc3ccc([N+](=O)[O-])cc3)C2C(=O)N1c1ccccc1` (stereo not given), the composite z-score is -0.171 in assay [1]; 0.325 in assay [2]; -0.0133 in assay [3]; 0.765 in [4]; 0.719 in assay [5]; 0.0076 in [6]. In addition, the composite z-score in [7] was 0.63; in [9], 0.441; in assay [10] it was -0.136. For the same molecule, the z-score in assay [8] is 0.125 (inactive).
As to `Cc1ccc(S[C@]2(C(=O)NCCN3CCOCC3)CC(=O)N(Cc3ccccc3Cl)[C@@H]2c2ccc(CO)cc2I)cc1`, the composite z-score is 0.75 in assay [1]; 1.78 in assay [2]; 0.0027 in [3]; -0.142 in assay [4]; -0.675 in assay [5]; 1.15 in assay [6]. Moreover, the composite z-score in assay [7] is 1.04; in [9], -0.387; in assay [10], 0.302. The z-score in assay [8] was -2.03 (inactive).
On to `C=CCN1C(=O)[C@]2(CCC(=O)OC(C)(C)C)N=C(c3ccc(OCCCO)cc3)O[C@@H]2c2ccccc21`, for which the composite z-score in assay [1] was 0.369; in assay [2], 0.401; in [3] it was -0.0791; in assay [4] it was -0.475; in assay [5], 0.729; in assay [6], 0.811. Also, the composite z-score is 0.542 in assay [7], 0.0909 in assay [9] and -0.0994 in assay [10]. Further, the z-score in [8] was -2.29 (inactive).
For the molecule `COc1ccc([Si](C)(C)[C@@H]2[C@@H](CC(=O)N3CCC[C@H]3CO)O[C@]3(C(=O)N(Cc4cccc(N5C(=O)COc6ccccc65)c4)c4ccccc43)[C@H]2C)cc1`, the composite z-score in [1] was -0.222; in assay [2], 0.203; in [3] it was -0.112; in assay [4], 0.428; in assay [5], -0.173; in [6], 1.35. Moreover, the composite z-score in assay [7] came out at 1.12; in [9], 0.824; in assay [10] it was 0.103. The z-score in [8] is -0.234 (inactive).
As for `CCCCN1CC=CC23O[C@@H]4/C=C\CCCOC(=O)C4[C@H]2C(=O)N(CCO)[C@@H]3C1=O` (stereo not given in full), the composite z-score in [1] was 0.33; in assay [2], -1.37; in assay [3], -0.19; in assay [4] it was -0.615; in assay [5] it was -0.913; in assay [6], 0.441. Besides, the composite z-score in assay [7] was 1.61; in [9], -1; in [10], -0.271. The z-score in assay [8] is -0.0657 (inactive).
Take `N#Cc1ccc(NN2C(C(O)c3ccc(Br)cc3)C=CC3C(=O)N(c4ccccc4)C(=O)C32)cc1` (stereo not given): the composite z-score in [1] was 1.36; in [2], 0.288; in assay [3], 0.254; in [4], 0.73; in assay [5], 1.58; in [6], 1.74. Also, the composite z-score was 0.976 in assay [7], 0.907 in assay [9] and -0.182 in assay [10]. Further, in assay [8], the z-score is -2.87 (inactive).
`COC(=O)[C@@H]1N=C(c2ccc(OCCCO)cc2)O[C@@H]1c1ccccc1`: the composite z-score is 0.497 in [1]; -0.0336 in assay [2]; -0.103 in [3]; -0.789 in assay [4]; -0.997 in assay [5]; 0.403 in assay [6]. Besides, the composite z-score in [7] is 0.326; in assay [9], -0.456; in assay [10], 0.176. In addition, in assay [8], the z-score is 7.16 (inactive).
Turning to `COc1ccc([Si](C)(C)[C@@H]2[C@@H](CC(=O)N3Cc4ccccc4C[C@H]3CO)O[C@]3(C(=O)N(Cc4ccc(N5C(=O)c6cccc7cccc5c67)cc4)c4ccccc43)[C@H]2C)cc1`, the composite z-score in assay [1] is -0.184; in assay [2], 0.614; in assay [3] it was -0.0136; in assay [4], 0.637; in assay [5], 1.21; in assay [6], 0.325. Also, the composite z-score is 1.17 in assay [7], 0.0242 in assay [9] and -0.361 in assay [10]. For the same molecule, in assay [8], the z-score is -1.88 (inactive).
For the molecule `C[N+](C)(C)CCCCCCNC(=O)[C@@H]1C[C@@H]2C(=O)N3CCC[C@H]3C(=O)N2[C@@H]1c1ccc(O)cc1`, the composite z-score in [1] was -0.138; in assay [2] it was 1.74; in [3] it was -0.0788; in [4], 0.571; in assay [5], 0.43; in assay [6], 0.317. Besides, the composite z-score amounted to 1.34 in assay [7], 0.648 in assay [9] and 0.21 in assay [10]. The z-score in assay [8] is 3.36 (inactive).
